Measurements from PubChem BioAssay (Tox21).
“And” between values parts separate entries of the source, which are not always exact repeats. Equal entries are not always repeated. Results filed as inconclusive are left out. A call without a number means that no potency is given here. A structure can be active in one record and inactive in another. The source made the active and inactive calls. Unless noted, calls come from the whole dose curve; as a rule, active = well fitted curve in the direction sought with a large enough effect in the repeat runs; inconclusive = weak or mixed curves; inactive = no such curve, though single readings can be large; an effect the other way counts as inactive or inconclusive.

Legend:
[1] = qHTS assay to identify small molecule agonists of the estrogen receptor alpha (ER-alpha) signaling pathway in the presence of an antagonist - cell viability counter screen (AID 1259386);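 note: cells exposed to compounds for 22 h at 37 °C before the viability read; nearly all actives have a fitted effect of over 30% in size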; note: potency is the fitted concentration of half-maximal effect
Method in brief: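 Using estrogen-depleted VM7Luc4E2 cells, the 15-concentration compound series was applied together with 10.0nM ICI-182,780 and incubated 22hr at 37C/5% CO2. Cell viability was then scored by CellTiter-Fluor.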

[2] = target: Progesterone receptor (Homo sapiens) (UniProt P06401); test: qHTS assay to identify small molecule agonists of the progesterone receptor (PR) signaling pathway (AID 1346784; calls by dose curve; note: nearly all actives have a fitted effect of over 30% in size)
Progesterone receptor (Homo sapiens), sequence (P06401 whole entry, looked up): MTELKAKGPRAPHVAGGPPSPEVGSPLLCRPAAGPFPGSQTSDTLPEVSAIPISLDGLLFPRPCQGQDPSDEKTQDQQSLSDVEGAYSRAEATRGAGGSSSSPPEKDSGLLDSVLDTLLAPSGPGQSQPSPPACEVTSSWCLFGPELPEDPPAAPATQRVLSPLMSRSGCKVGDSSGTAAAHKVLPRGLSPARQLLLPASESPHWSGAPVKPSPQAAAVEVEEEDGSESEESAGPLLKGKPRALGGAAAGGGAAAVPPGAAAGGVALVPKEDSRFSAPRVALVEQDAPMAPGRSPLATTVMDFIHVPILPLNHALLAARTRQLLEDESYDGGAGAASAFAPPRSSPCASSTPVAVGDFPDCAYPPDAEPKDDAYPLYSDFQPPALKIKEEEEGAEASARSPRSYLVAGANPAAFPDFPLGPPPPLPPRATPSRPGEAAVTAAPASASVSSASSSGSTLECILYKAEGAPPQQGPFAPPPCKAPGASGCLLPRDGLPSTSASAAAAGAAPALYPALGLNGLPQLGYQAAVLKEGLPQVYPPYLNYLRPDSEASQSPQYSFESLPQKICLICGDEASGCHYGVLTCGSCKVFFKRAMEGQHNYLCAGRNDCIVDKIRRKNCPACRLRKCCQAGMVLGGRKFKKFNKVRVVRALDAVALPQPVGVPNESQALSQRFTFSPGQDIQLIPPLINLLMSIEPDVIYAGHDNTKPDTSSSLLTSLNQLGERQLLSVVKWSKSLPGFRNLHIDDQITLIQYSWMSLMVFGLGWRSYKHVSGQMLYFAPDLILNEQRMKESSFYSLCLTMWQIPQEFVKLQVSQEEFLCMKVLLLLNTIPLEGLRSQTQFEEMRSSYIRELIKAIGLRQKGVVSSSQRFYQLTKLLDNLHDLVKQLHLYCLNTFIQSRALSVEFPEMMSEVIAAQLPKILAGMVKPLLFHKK
Method in brief: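 Agonist mode, quantitative HTS format in a HEK 293T line expressing a UAS-controlled beta-lactamase reporter; 16 hr compound exposure at 37C in 2% charcoal-stripped FBS, then LiveBLAzer B/G FRET fluorescence.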

[3] = target: Progesterone receptor (Homo sapiens) (UniProt P06401); test: qHTS assay to identify small molecule antagonists of the progesterone receptor (PR) signaling pathway (AID 1346795; active = well fitted inhibition curve with a large enough effect in the signal ratio in the repeat runs, not every such curve was filed as active; the % refers to the signal ratio)
Method in brief: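 HEK293T PR-UAS-bla reporter cells in charcoal-stripped serum (2%) received compound after a 6 hr settling period, followed by R5020 agonist at 1 nM final; 16 hr incubation preceded the FRET substrate step and fluorescence measurement.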

[4] = qHTS assay to identify small molecule antagonists of the progesterone receptor (PR) signaling pathway - cell viability counter screen (AID 1346798); note: series mostly up to about 92 µM; nearly all actives have a fitted effect of over 50% in size
Method in brief: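 Same-well multiplex: after 16 hr at 37C with compound and R5020 stimulation, HEK293T cells carrying a UAS-bla reporter received LiveBLAzer substrate (2 hr RT), then CellTiter-Glo (30 min RT) for luminescent viability.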

[5] = qHTS assay to identify small molecule agonists of the progesterone receptor (PR) signaling pathway - cell viability counter screen (AID 1346799; calls by dose curve; note: nearly all actives have a fitted effect of over 45% in size)
Method in brief: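 Counter screen for cytotoxicity: compound-treated PR-UAS-bla HEK293T cells (16 hr, 37C, 5% CO2) were assayed with CellTiter-Glo, luminescence measured after 30 min at room temperature.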

[6] = qHTS assay to identify small molecule agonists of the TGF-beta/Smad signaling pathway - cell viability counter screen (AID 1346829); note: top concentration of the series differs between compounds; nearly all actives have a fitted effect of over 45% in size
Method in brief: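 Luminescence from CellTiter-Glo, read after a 30 min room-temperature incubation, gives cell viability of SBE-bla HEK 293T cells treated 5 hr with compounds at 37 C.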

[7] = qHTS assay to identify small molecule agonists of the TGF-beta/Smad signaling pathway (AID 1346859; active = well fitted activation curve with a large enough effect in the signal ratio in the repeat runs, not every such curve was filed as active; the % refers to the signal ratio; note: series mostly up to about 77 µM)
Method in brief: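 Smad-responsive beta-lactamase reporter cells (HEK 293T) received compounds from DMSO stocks after overnight attachment, were incubated 5 hr, then treated 2 hr with FRET substrate before dual-emission fluorescence measurement (405 nm excitation).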

[8] = Human pregnane X receptor (PXR) small molecule agonists, qHTS cell viability counter screen (AID 1346977); note: nearly all actives have a fitted effect of over 50% in size; note: potency is the fitted concentration of half-maximal effect
Method in brief: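 Measures live-cell protease fluorescence (CellTiter-Fluor) in PXR-Luc HepG2 cells treated 24hr with compounds at 37C. Cells had 5hr to attach before pin transfer of DMSO solutions.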

[9] = Caspase-3/7 induction in HepG2 cells by small molecules, qHTS assay (AID 1346978); note: nearly all actives have a fitted effect of over 15% in size
Method in brief: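 Wild-type HepG2 cells (2,000/well) were settled 5 h at 37 C, 5% CO2, then exposed to compounds in DMSO for 17 h. Caspase-3/7 activity was read by luminescence 30 min after adding Caspase-Glo 3/7 reagent at room temperature.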

[10] = Caspase-3/7 induction in CHO-K1 cells by small molecules, qHTS cell viability counter screen (AID 1346979); note: nearly all actives have a fitted effect of over 35% in size; note: potency is the fitted concentration of half-maximal effect
Method in brief: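 In the same wells as the caspase read, viability of compound-treated wild-type CHO-K1 cells was assessed using CellTiter-Fluor, added after 16hr at 37C and measured by fluorescence following 1hr further incubation.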

[11] = Caspase-3/7 induction in CHO-K1 cells by small molecules, qHTS assay (AID 1346980); note: nearly all actives have a fitted effect of over 15% in size
Method in brief: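 Wild-type cells were seeded at 1,500 per well and settled 5 hr at 37 C, 5% CO2, then exposed to DMSO-dissolved compounds for 17 hr. Caspase-Glo 3/7 reagent was added, and luminescence was read after 30min at room temperature.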

[12] = Caspase-3/7 induction in HepG2 cells by small molecules, qHTS cell viability counter screen (AID 1346981); note: nearly all actives have a fitted effect of over 30% in size; note: potency is the fitted concentration of half-maximal effect
Method in brief: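 After a 5-hr attachment period at 37 C and 5% CO2, wild-type HepG2 cells received compounds in DMSO. Sixteen hours later CellTiter-Fluor was dispensed and the fluorescent signal quantified after a further hour.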

[13] = target: Nuclear receptor subfamily 1 group I member 2 (Homo sapiens) (UniProt O75469); test: Human pregnane X receptor (PXR) small molecule agonists, qHTS assay (AID 1346982); note: nearly all actives have a fitted effect of over 35% in size
Nuclear receptor subfamily 1 group I member 2 (Homo sapiens), sequence (O75469 whole entry, looked up): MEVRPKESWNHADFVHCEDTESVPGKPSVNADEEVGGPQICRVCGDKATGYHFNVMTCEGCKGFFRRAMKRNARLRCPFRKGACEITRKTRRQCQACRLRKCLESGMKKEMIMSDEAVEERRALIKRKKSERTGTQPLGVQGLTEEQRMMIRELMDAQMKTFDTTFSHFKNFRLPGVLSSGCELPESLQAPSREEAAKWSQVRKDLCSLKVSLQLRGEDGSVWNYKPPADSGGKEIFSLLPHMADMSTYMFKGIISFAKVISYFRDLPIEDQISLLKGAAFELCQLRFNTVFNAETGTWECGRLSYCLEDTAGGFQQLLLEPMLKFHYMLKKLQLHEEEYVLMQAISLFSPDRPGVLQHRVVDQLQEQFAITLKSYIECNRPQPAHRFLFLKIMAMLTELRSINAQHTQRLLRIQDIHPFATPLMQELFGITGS
Method in brief: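 Tox21 qHTS; PXR-Luc HepG2; compounds pinned from DMSO; 24 hr, 37 C; ONE-Glo luciferase detection, 30 min room temperature.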

[14] = target: Nuclear receptor subfamily 1 group I member 2 (Homo sapiens) (UniProt O75469); test: Human pregnane X receptor (PXR) activation by small molecules, qHTS assay (AID 1346985); note: nearly all actives have a fitted effect of over 40% in size
Method in brief: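 DPX-2 cells (HepG2 co-transfected with a PXR response element and a CYP3A4-promoter luciferase construct) were seeded at 2,000 per well, rested 5 hr at 37C, then exposed to DMSO-dissolved compounds for 24 hr. Activation was read as luciferase luminescence.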

[15] = target: Cytochrome P450 2D6 (Homo sapiens) (UniProt P10635); test: Cytochrome P450 Family 2 Subfamily D Member 6 (CYP2D6) small molecule antagonists: luciferase reporter qHTS assay (AID 1671196); note: series mostly up to about 120 µM; nearly all actives have a fitted effect of over 50% in size
Cytochrome P450 2D6 (Homo sapiens), sequence (P10635 whole entry, looked up): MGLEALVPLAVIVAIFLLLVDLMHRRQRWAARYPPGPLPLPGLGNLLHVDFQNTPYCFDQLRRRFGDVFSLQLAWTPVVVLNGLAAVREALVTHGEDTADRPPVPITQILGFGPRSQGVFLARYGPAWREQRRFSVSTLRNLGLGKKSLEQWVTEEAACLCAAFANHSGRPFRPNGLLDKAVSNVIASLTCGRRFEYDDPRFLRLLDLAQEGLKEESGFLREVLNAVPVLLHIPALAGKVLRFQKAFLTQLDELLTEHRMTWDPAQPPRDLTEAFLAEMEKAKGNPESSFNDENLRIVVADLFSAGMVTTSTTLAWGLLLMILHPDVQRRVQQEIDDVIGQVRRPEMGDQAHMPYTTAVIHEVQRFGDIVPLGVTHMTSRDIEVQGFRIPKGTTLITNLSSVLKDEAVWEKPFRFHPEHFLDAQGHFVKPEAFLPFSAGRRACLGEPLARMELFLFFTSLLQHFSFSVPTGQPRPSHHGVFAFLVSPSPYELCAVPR
Method in brief: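 Room-temperature luminescent CYP2D6 activity assay: compound preincubated 10 min with enzyme–substrate mix, NADPH-initiated reaction 1 h, detection reagent 20 min before reading.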

[16] = target: Cytochrome P450 2C19 (Homo sapiens) (UniProt P33261); test: Cytochrome P450 Family 2 Subfamily C Member 19 (CYP2C19) small molecule antagonists: luciferase reporter qHTS assay (AID 1671197); note: nearly all actives have a fitted effect of over 65% in size; note: potency is the fitted concentration of half-maximal effect; for activity change, negative = inhibition: series mostly up to about 120 µM
Cytochrome P450 2C19 (Homo sapiens), sequence (P33261 whole entry, looked up): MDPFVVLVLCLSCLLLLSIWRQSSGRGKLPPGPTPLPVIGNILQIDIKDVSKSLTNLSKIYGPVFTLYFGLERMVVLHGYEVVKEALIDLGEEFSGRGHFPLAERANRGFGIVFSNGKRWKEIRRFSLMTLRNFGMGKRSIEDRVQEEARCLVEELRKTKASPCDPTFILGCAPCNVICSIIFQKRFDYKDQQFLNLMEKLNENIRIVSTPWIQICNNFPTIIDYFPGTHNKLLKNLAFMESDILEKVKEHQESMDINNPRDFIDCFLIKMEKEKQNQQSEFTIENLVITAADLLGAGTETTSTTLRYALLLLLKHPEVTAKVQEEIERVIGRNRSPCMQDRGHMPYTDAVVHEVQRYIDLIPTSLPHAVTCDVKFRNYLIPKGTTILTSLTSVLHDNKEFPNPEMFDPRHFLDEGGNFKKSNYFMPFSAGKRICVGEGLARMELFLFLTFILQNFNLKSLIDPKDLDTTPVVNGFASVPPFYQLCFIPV
Method in brief: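 CYP2C19 P450-Glo, 1536-well qHTS. Cpd + enzyme/proluciferin substrate 10 min RT; + NADPH regen, 37C 1 h; stop with luciferin detection reagent, 20 min RT, luminescence (RLU). Pos ctrl ketoconazole.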

[17] = target: Cytochrome P450 2C9 (Homo sapiens) (UniProt P11712); test: Cytochrome P450 Family 2 Subfamily C Member 9 (CYP2C9) small molecule antagonists: luciferase reporter qHTS assay (AID 1671198); note: nearly all actives have a fitted effect of over 50% in size; note: potency is the fitted concentration of half-maximal effect; for activity change, negative = inhibition: series mostly up to about 120 µM
Cytochrome P450 2C9 (Homo sapiens), sequence (P11712 whole entry, looked up): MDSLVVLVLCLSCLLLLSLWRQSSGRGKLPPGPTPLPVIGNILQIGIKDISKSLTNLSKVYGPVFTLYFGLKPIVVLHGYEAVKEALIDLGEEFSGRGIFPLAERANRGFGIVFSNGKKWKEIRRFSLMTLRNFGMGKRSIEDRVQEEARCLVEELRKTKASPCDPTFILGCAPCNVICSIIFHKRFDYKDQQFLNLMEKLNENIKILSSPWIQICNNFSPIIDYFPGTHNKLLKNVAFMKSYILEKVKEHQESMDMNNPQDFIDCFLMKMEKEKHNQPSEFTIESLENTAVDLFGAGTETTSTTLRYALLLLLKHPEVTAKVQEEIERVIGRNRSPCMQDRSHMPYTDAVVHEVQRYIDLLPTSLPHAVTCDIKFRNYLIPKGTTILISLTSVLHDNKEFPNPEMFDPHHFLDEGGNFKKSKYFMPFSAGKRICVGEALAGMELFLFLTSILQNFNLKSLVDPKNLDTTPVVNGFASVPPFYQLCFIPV
Method in brief: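 CYP2C9 activity was measured with a P450-Glo proluciferin substrate. Enzyme–substrate mix was held with compound for 10 min at room temperature, then NADPH regeneration solution was added for 1 h at 37C. Luciferin product was read as luminescence.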

[18] = target: Thyrotropin-releasing hormone receptor (Homo sapiens) (UniProt P34981); test: qHTS assay to identify small molecule antagonists of the thyrotropin-releasing hormone receptor (TRHR) signaling pathway (AID 1346877; active = well fitted inhibition curve with a large enough effect in the repeat runs, not every such curve was filed as active; note: series mostly up to about 51 µM)
Thyrotropin-releasing hormone receptor (Homo sapiens), sequence (P34981 whole entry, looked up): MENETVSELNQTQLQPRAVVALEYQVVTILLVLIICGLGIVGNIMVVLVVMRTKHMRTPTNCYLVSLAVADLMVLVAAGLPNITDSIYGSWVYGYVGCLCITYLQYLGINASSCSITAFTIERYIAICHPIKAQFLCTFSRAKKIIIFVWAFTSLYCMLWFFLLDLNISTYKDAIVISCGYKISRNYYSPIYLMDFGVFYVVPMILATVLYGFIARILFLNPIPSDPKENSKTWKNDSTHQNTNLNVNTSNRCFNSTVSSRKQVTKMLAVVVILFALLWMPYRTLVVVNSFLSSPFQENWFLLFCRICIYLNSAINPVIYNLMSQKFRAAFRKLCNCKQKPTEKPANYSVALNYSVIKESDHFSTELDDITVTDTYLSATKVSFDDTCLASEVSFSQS
Method in brief: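 Calcium signal in dye-loaded TRHR/HEK293 cells; compounds added 5 min before TRH (1 nM final); fluorescence monitored 3 min at 1 s steps.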

[19] = target: Thyrotropin-releasing hormone receptor (Homo sapiens) (UniProt P34981); test: qHTS assay to identify small molecule agonists of the thyrotropin-releasing hormone receptor (TRHR) signaling pathway (AID 1346891; calls by dose curve;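 note: HEK293 cells expressing TRHR with calcium dye readout; series mostly up to about 58 µM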)
Method in brief: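 Agonist-mode calcium mobilisation screen: TRHR-transfected HEK293 cells cultured overnight (18 h), dye-loaded for 2 h at 37 °C, exposed to compounds, and monitored by fluorescence for 3 min.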

[20] = qHTS assay to identify small molecule antagonists of the TGF-beta/Smad signaling pathway - cell viability counter screen (AID 1346824); note: nearly all actives have a fitted effect of over 50% in size
Method in brief: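 SBE-bla HEK 293T cells were plated overnight at 37 C, then given compounds in DMSO plus TGF-beta1 (added as 0.25 ng/mL solution) for 5 hr. After the bla read, CellTiter-Glo was added to the same wells and luminescence read after 30 min at room temperature.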

## Nc1ccc(C(=O)O)cc1
[1]
  Potency: inactive
[2]
  Potency: inactive
[3]
  outcome: inactive
[4]
  Potency: inactive
[5]
  Potency: inactive
[6]
  Potency: inactive
[7]
  outcome: inactive
[8]
  Potency: inactive
[9]
  Potency: inactive
[10]
  Potency: inactive
[11]
  outcome: inactive
[12]
  Potency: inactive
[13]
  Potency: inactive
[14]
  Potency: inactive
[15]
  Potency: inactive
[16]
  Potency: inactive
[17]
  Potency: inactive

## OCCc1ccccc1
[1]
  Potency: inactive
[2]
  Potency: inactive
[3]
  outcome: inactive
[4]
  Potency: inactive
[5]
  Potency: inactive
[6]
  Potency: inactive
[7]
  outcome: inactive
[18]
  outcome: inactive
[19]
  outcome: inactive
[8]
  Potency: inactive
[9]
  Potency: inactive
[10]
  Potency: inactive
[11]
  outcome: inactive
[12]
  Potency: inactive
[13]
  Potency: inactive
[15]
  Potency: inactive
[16]
  Potency: inactive
[17]
  Potency: inactive

## O=C(O)c1cc(N=Nc2ccc(S(=O)(=O)Nc3ccccn3)cc2)ccc1O
[1]
  Potency: 61.3 µM (active) and 30.6 µM (active) and 29.8 µM (active)
[2]
  Potency: inactive
[3]
  outcome: inactive
[4]
  Potency: inactive
[5]
  Potency: inactive
[6]
  Potency: inactive
[7]
  outcome: inactive
[8]
  Potency: 39.8 µM (active)
[9]
  Potency: inactive
[10]
  Potency: 34.5 µM (active) and 54.5 µM (active) and 26.6 µM (active)
[11]
  outcome: inactive
[12]
  Potency: 27.4 µM (active) and 48.6 µM (active) and 23.7 µM (active)
[13]
  Potency: inactive
[14]
  Potency: inactive
[15]
  Potency: inactive
[16]
  Potency: 56.6 µM (active) and inactive
[17]
  Potency: 14.2 µM (active) and 17.8 µM (active) and 8.71 µM (active)

## O=C(O)C(=O)O
[1]
  Potency: inactive
[2]
  Potency: inactive
[3]
  outcome: inactive
[4]
  Potency: inactive
[5]
  Potency: inactive
[6]
  Potency: inactive
[7]
  outcome: inactive
[8]
  Potency: inactive
[9]
  Potency: inactive
[10]
  Potency: inactive
[11]
  outcome: inactive
[12]
  Potency: inactive
[13]
  Potency: inactive
[15]
  Potency: inactive
[16]
  Potency: 81 µM (active)
  activity change, negative = inhibition: -11.9% [at 10.5 µM] (inactive)
[17]
  Potency: inactive

## C[C@]12C=CC(=O)C=C1CC[C@@H]1[C@@H]2[C@@H](O)C[C@@]2(C)[C@H]1CC[C@]2(O)C(=O)CO
[1]
  Potency: inactive
[4]
  Potency: inactive
[5]
  Potency: inactive
[6]
  Potency: inactive
[7]
  outcome: inactive
[8]
  Potency: inactive
[9]
  Potency: inactive
[10]
  Potency: inactive
[11]
  outcome: inactive
[12]
  Potency: inactive
[13]
  Potency: inactive
[14]
  Potency: inactive
[15]
  Potency: inactive
[16]
  Potency: 78.6 µM (active) and inactive
[17]
  Potency: 62.4 µM (active) and inactive

## O=C(O)CS
[1]
  Potency: inactive
[4]
  Potency: inactive
[5]
  Potency: inactive
[20]
  outcome: inactive
[6]
  Potency: inactive
[7]
  outcome: inactive
[18]
  outcome: inactive
[19]
  outcome: inactive
[8]
  Potency: inactive
[9]
  Potency: inactive
[10]
  Potency: inactive and 61.6 µM (active)
[11]
  outcome: inactive
[12]
  Potency: inactive
[13]
  Potency: inactive
[15]
  Potency: inactive
[16]
  Potency: inactive
[17]
  Potency: inactive

## Nc1ccc(O)c(C(=O)O)c1
[1]
  Potency: 48.1 µM (active) and 54.5 µM (active)
[2]
  Potency: inactive
[3]
  outcome: inactive
[4]
  Potency: inactive
[5]
  Potency: inactive
[6]
  Potency: inactive
[7]
  outcome: inactive
[18]
  outcome: inactive
[19]
  outcome: inactive
[8]
  Potency: inactive
[9]
  Potency: inactive
[11]
  outcome: inactive
[12]
  Potency: inactive
[13]
  Potency: inactive
[16]
  Potency: 79 µM (active) and 31.7 µM (active) and inactive
[17]
  Potency: 62.7 µM (active) and 63.3 µM (active)

## Nc1ccc(S(=O)(=O)Nc2nccs2)cc1
[1]
  Potency: inactive
[2]
  Potency: inactive
[3]
  outcome: inactive
[4]
  Potency: inactive
[5]
  Potency: inactive
[6]
  Potency: inactive
[7]
  outcome: inactive
[8]
  Potency: inactive
[9]
  Potency: inactive
[10]
  Potency: inactive
[11]
  outcome: inactive
[12]
  Potency: inactive
[13]
  Potency: inactive
[15]
  Potency: inactive
[16]
  Potency: inactive
[17]
  Potency: inactive

## O=C(O)c1cccc([N+](=O)[O-])c1
[1]
  Potency: inactive
[2]
  Potency: inactive
[3]
  outcome: inactive
[4]
  Potency: inactive
[5]
  Potency: inactive
[6]
  Potency: inactive
[7]
  outcome: inactive
[18]
  outcome: inactive
[19]
  outcome: inactive
[8]
  Potency: inactive
[9]
  Potency: inactive
[10]
  Potency: inactive
[11]
  outcome: inactive
[12]
  Potency: inactive
[15]
  Potency: inactive
[16]
  Potency: inactive
[17]
  Potency: inactive

## NS(=O)(=O)c1cc(C(=O)O)c(NCc2ccco2)cc1Cl
[1]
  Potency: inactive
[2]
  Potency: inactive
[3]
  outcome: inactive
[4]
  Potency: inactive
[5]
  Potency: inactive
[6]
  Potency: inactive
[7]
  outcome: inactive
[18]
  outcome: inactive
[19]
  outcome: inactive
[8]
  Potency: inactive
[10]
  Potency: inactive
[11]
  outcome: inactive
[12]
  Potency: inactive
[13]
  Potency: inactive
